According to PubChem BioAssay AID588675 (Johns Hopkins Ion Channel Center, 2011):
Among all 310,000 compounds or so, about 1,900 (0.61%) were called active.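 Rule for the calls: active = plate-corrected calcium response at least 3 library SD above typical, normal starting fluorescence, not activating the receptor alone; inactive = the rest.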 The entries come from a sample that favours actives as a whole.

Each compound was assayed against Mas-related G-protein coupled receptor member X1 (Homo sapiens) (UniProt Q96LB2) (assay: positive allosteric modulators of MrgX1, primary screen, HEK293 cells, Fluo-4 calcium flux (AID 588675;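 note: compound read alongside a low EC10 to EC30 dose of BAM8-22 agonist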;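 for B-score: peak minus trough fluorescence over baseline measured at the second addition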)). Conditions: MrgX1-HEK293, Fluo-4 calcium flux, FDSS, at 10 µM; hits give high values.
Sequence of Mas-related G-protein coupled receptor member X1 (Homo sapiens) (Q96LB2 whole entry, looked up): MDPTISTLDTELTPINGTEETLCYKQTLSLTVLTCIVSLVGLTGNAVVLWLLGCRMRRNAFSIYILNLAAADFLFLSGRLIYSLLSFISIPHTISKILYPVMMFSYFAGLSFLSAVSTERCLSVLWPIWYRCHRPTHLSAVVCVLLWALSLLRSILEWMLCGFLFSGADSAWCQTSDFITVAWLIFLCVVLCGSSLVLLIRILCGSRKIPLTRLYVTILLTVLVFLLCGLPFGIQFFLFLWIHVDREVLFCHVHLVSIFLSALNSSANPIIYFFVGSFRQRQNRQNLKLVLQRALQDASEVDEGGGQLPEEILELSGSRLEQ

B-score, inactive:
O=C(Nc1ccccc1N1CCCC1)c1ccc2ccccc2c1
S=C(NCC1CCCO1)N1CCN(c2ccc(Cl)c(Cl)c2)CC1 (configuration not stated)
Cc1ccc(NC(=O)c2cc3ccccc3o2)cc1
CC(C)(C)Oc1ncc(Br)c(OC(C)(C)C)n1
Cc1nn2cc(-c3ccc(Cl)cc3)cnc2c1Br
Cc1c(C2=CCN(S(=O)(=O)c3ccc(Cl)cc3)CC2)c2ccccc2n1C
CCOC(=O)Cn1c(O)c(N=NC(=O)CNC(=O)Cc2ccccc2)c2ccccc21
Cc1cc(/C=C2\SC(=O)N(C)C2=O)c(C)n1-c1cccc(C(=O)O)c1
CC[C@@H](C)[C@@H](C(=O)N1CCN(C(=O)OC(C)(C)C)CC1)n1cc(CCC(=O)O)nn1
CCN(CC(=O)Nc1ccccc1OC)C(=O)Cn1cnc2ccccc2c1=O
COc1ccc(OC)c2sc(NC(=O)C3COc4ccccc4O3)nc12 (configuration not stated)
Cc1ccc(S(=O)(=O)NC(=O)COc2ccccc2C)cc1
COc1ccc(C2(C)NC(=O)N(CC(=O)c3ccc4c(c3)OCO4)C2=O)cc1 (configuration not stated)
COc1ccc(-c2cc(C(=O)Nc3ccccc3O)c3ccccc3n2)cc1
NC(=O)c1ccc(Nc2ccc3nonc3c2[N+](=O)[O-])cc1
CCCCn1c(N)c(N(CCC(C)C)C(=O)CC2OC(=O)c3ccccc32)c(=O)[nH]c1=O (configuration not stated)
CC(C)Nc1nnc(SCC(=O)/C=C2\N(C)c3ccccc3C2(C)C)s1
Cc1csc(=Nc2ccccc2)n1CCO
O=C(/C=C/c1ccc(OCc2c(F)cccc2Cl)cc1)N1CCOCC1
COc1ccc(-c2cn[nH]c2-c2ccc(OC)cc2)cc1
Cc1coc2cc3oc(=O)c(CCC(=O)O)c(C)c3cc12
CCOc1cccc2c1OC1(CCCCC1)N1N=C(c3cccnc3)CC21 (configuration not stated)
O=C1NC2(CCCCCC2)C(=O)N1CCS(=O)(=O)Oc1ccccc1
c1ccc(-c2ccc3c(c2)NC(C2Nc4cc(-c5ccccc5)ccc4O2)O3)cc1 (configuration not stated)
Cc1ccc(CN(Cc2cccnc2)C(=S)Nc2cccc(Cl)c2C)cc1
O=C(NC1CC1)C1CCCN(C(=O)NC2CCCCC2)C1 (configuration not stated)
Cc1ccc(Oc2nc3ccccc3n3c(C)nnc23)cc1
COc1cccc(NC(=O)NCCN2CCCCC2)c1
COc1cccc(-c2nnc(NC(=O)c3ccc(S(=O)(=O)N(CC(C)C)CC(C)C)cc3)o2)c1
CCN(CC)C(=O)CC1(c2ccccc2OC)CCOC(C(C)C)C1 (configuration not stated)
Clc1ccc(Cn2ncc3c(NCc4cccnc4)ncnc32)cc1
O=C(Nc1ccc(F)cc1)N1CCN(c2ccc(F)cc2)CC1
COc1ccccc1CNC(=O)C1CCN(S(=O)(=O)c2ccc3c(c2)OCCO3)CC1
Cc1cccc(C)c1NC(=O)N1CC=C(n2c(=O)[nH]c3ccccc32)CC1
Cc1cc(C)cc(Oc2nc3c(C)cccn3c(=O)c2/C=C(\C#N)C(=O)NC2CCS(=O)(=O)C2)c1 (configuration not stated)
COc1ccccc1CN(C)C(=O)c1cc2ccccc2o1
O=C(COCc1cc(-c2ccc3c(c2)OCO3)on1)N1CCN(c2cccc(Cl)c2)CC1
C/C(=N\Nc1nc2ccccc2[nH]1)c1cccs1
Cc1cc(S(=O)(=O)NC2CCCC2)ccc1-n1cnnn1
O=C(Nc1ccccc1N1CCN(c2ccccc2)CC1)c1cccc(F)c1
COc1ccc(Nc2nc(=O)[nH]nc2C)cc1
O=C(NCc1ccccc1)C1=C[C@@H](C2CCCCC2)C[C@@H](OCc2ccc(CO)cc2)O1
S=C(NCCC1=CCCCC1)Nc1ccccc1
Cn1c(-c2sccc2OCc2cccc(C(F)(F)F)c2)n[nH]c1=S
COc1ccc(C(=O)/C=C/c2ccc(-c3ccccc3)cc2)cc1CSCC(=O)O
Fc1ccc(COc2ccc(-c3nnco3)cc2)cc1
CC1(C)C=Cc2c(ccc3c2OC[C@@H](c2ccc(O)cc2O)C3)O1
C/C(=N\Nc1ncc(Cl)cc1Cl)c1ccc(S(=O)(=O)NCc2ccco2)cc1
Cc1ccc(S(=O)(=O)N(C)c2ccc(OCC(=O)OCC(=O)N(CC#N)c3ccccc3)cc2)cc1
COC(=O)c1c(NC(=O)C2CC(C)=C(C)CC2C(=O)O)sc2c1CCCCC2 (configuration not stated)
COc1ccc(C(=O)N2CC3(C)CC2CC(C)(C)C3)cc1OC (configuration not stated)
COc1ccccc1C(=O)NC(=S)NC12CC3CC(CC(C3)C1)C2
CCCCN(CCCC)CCC(O)c1cc2c(Cl)cc(Cl)cc2c2cc(C(F)(F)F)ccc12 (configuration not stated)
COc1ccc(Cl)cc1NC(=O)CCS(=O)(=O)c1ccc(Br)cc1
Cc1ccc2c(c1)C1CN(C)CCC1N2S(=O)(=O)c1ccc(Oc2ccc([N+](=O)[O-])cc2)cc1 (configuration not stated)
CC(=O)c1ccc(NC(=O)c2ccc(-n3cncn3)c([N+](=O)[O-])c2)cc1
CCn1cc(C(=O)NCC(=O)NC(C)(C)CO)c(=O)c2cc3c(cc21)OCO3
CCOC(=O)c1ccc(-c2ccc(C(=O)Nc3cccnc3)o2)cc1
Cc1cc(NC(=O)COC(=O)COc2ccc(Cl)cc2C)c([N+](=O)[O-])cc1C
CC1(C)CC(=O)C2=C(C1)N=C1SCCC(=O)N1C2c1ccc(C(F)(F)F)cc1 (configuration not stated)
CC(C)(C)NC(=O)COC(=O)c1cc(Cl)ccc1[N+](=O)[O-]
COc1ccc(CCNc2nc3ccc(C)cc3n3cnnc23)cc1OC
Clc1ccc(Nc2ncnc3c2nnn3Cc2ccccc2)cc1
CN(C)CCCCCN(C)Cc1cc2ccccc2o1
O=C(NCCCc1ccccc1)C1CCC(CNc2c(N3CCCCC3)c(=O)c2=O)CC1 (configuration not stated)
COc1ccc(C(=O)C2CCCN(C(=O)c3cc4nc(C)cc(C)n4n3)C2)cc1F (configuration not stated)
CC(=O)Nc1ccc(Nc2c([N+](=O)[O-])cc(S(C)(=O)=O)cc2[N+](=O)[O-])cc1
Cc1ccc(/C=C/C(=O)O)cc1S(=O)(=O)N1CCC(Cc2ccccc2)CC1
COc1ccc(-c2cc(C(F)(F)F)nc(NCc3cccnc3)n2)cc1
Cc1ccccc1-n1c(C)cc(/C=C2\NC(=O)NC2=O)c1C
COCCOCCn1cnc2ccccc21
CCn1nccc1C(=O)Nc1ccc(S(=O)(=O)NC23CC4CC(CC(C4)C2)C3)cc1
CN1/C(=C\C(=O)c2oc3ccccc3c2N)C(C)(C)c2ccccc21
CN(C)S(=O)(=O)Oc1ccccc1C(=O)Nc1ccccc1Cl
CCCCNS(=O)(=O)c1ccc(S(=O)(=O)n2cnc3ccccc32)cc1
COc1ccc(C/C(C)=N/NC(=O)c2ccncc2)cc1
CC(=O)N/N=C/c1cc2c(cc1[N+](=O)[O-])OCO2
Cc1cc(C)c(S(=O)(=O)N2CCOCC2)cc1C
CC(C)=CCC/C(C)=C/C(=O)O
O=C(c1ccc(OC2CCN(Cc3ccccn3)CC2)cc1)N1CCCCCC1
Cn1c(=O)n(C)c2cc(S(=O)(=O)N3CCCc4ccccc43)ccc21
CNCC(O)c1ccc(O)c(O)c1 (configuration not stated)
Cc1c(Cl)cccc1NC(=S)N(Cc1ccccc1)Cc1cccnc1

B-score, active:
O=C(COC(=O)c1ccc(NS(=O)(=O)c2cccs2)cc1O)Nc1ccc(F)cc1 9.09
CC(=O)N1c2ccc(S(=O)(=O)N3CCCC(C(=O)Nc4cccc(Cl)c4)C3)cc2CC1C (configuration not stated) 16.4
O=C(Nc1ccccc1N1CCOCC1)c1csc2c1CCCC2 12
CCOC(=O)N1CCN(C(=O)COCc2cc(-c3ccc4c(c3)OCO4)on2)CC1 6.93
Cc1ccc(-n2cnc3ncnc(-c4ccccc4)c32)cc1 7.18
Cn1c(-c2sc3cc(C(F)(F)F)cnc3c2-c2ccccc2)n[nH]c1=S 9.48
Cc1cc2ncn(CCCCOc3ccccc3)c2cc1C 10.8
CC(NC(=O)c1ccc(N2CCNCC2)c([N+](=O)[O-])c1)C12CC3CC(CC(C3)C1)C2 (configuration not stated) 6.65
O=C(NNC(=O)c1cc2c(s1)CCCC2)c1ccccc1 6.55
Nc1cc(OC(=O)c2ccccc2Br)nn1S(=O)(=O)c1ccccc1 7.83
COc1cc(/C=C(\C#N)c2nc3c(s2)CC(C)CC3)ccc1O (configuration not stated) 15.1
Cc1nn(C(=O)c2ccoc2C)c(N)c1-c1ccccc1 15.4
CCCC(=O)OCC(=O)Nc1cc(Cl)ccc1[N+](=O)[O-] 9.84
COc1ccc(NC(=O)c2cc(-c3ccc(C)o3)nc3ccccc23)cc1 8.06
COc1ccc(OC)c(Nc2nc3ccccc3n3cnnc23)c1 9.87
Cc1cccc(NC(=O)C(C)N2C(=O)C3C4CC(C(Br)C4Br)C3C2=O)c1 (configuration not stated) 9.03
COc1ccc(Cc2nc(-c3ccccn3)no2)cc1OC 8.9
Cc1cccc(C)c1NC(=S)N(Cc1cccnc1)Cc1ccccc1Cl 10.5
COc1ccc(-c2cc(C(F)(F)F)nc(S(C)(=O)=O)n2)cc1OC 8.21
